Sampled rows, rich in hits. Any-hit rate of the full collection: about 3.5%.
TEAD-YAP inh: TEAD-YAP interaction inhibition | HEK-TIYL cells, TEAD-Gal4/YAP UAS-luciferase luminescence | inhibition, % at 9.12 µM | actives 1.4% (n = 640,000); in the data active means inhibition above about 32%;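 further: 0% = median of test compound wells and 100% = reference inhibitor wells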
GPR151 ag: activates the human receptor GPR151 | actives 1% (n = 650,000) | AID 1508602 | PathHunter beta-arrestin GPR151 cells, luminescence | activation, % at 11.2 µM | Q8TDV0; in the data active means activation above about 4.9%;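 further: 0% = median of compound wells and 100% = cells with positive control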
MITF primary: blocks human microphthalmia-associated transcription factor | AlphaScreen MITF homodimerization, bead proximity signal | actives 0.91% (n = 650,000) | O75030 | inhibition, % at 2.6 µM; in the data active means inhibition above about 50%;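 further: 0% = vehicle wells with protein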
Target sequence (O75030 whole entry, looked up): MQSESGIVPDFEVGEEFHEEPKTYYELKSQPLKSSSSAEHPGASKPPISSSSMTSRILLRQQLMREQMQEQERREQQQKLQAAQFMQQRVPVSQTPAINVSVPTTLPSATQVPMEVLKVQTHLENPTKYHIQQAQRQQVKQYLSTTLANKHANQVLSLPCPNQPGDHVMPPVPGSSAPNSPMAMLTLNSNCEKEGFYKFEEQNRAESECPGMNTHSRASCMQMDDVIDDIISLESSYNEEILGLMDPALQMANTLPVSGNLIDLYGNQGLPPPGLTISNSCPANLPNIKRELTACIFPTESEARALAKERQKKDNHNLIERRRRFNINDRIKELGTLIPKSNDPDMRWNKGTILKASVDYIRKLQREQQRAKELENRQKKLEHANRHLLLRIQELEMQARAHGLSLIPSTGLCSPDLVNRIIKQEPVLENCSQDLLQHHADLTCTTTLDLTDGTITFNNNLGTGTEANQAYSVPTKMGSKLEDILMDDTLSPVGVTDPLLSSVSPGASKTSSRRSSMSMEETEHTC
FBW7 act: human FBW7 E3 ligase activation, primary screen; actives 0.13% (n = 650,000); normalized activity (activation), % at 26.1 µM; AlphaScreen FBW7–phospho-cyclin E peptide binding, activator screen; in the data active means normalized activity above about 1.9%;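 further: purified mutant Fbw7 with reduced substrate affinity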
MITF inh conf: confirmation of human MITF inhibitors. inhibition, % at 2.6 µM. shares compounds with MITF primary. AlphaScreen MITF homodimerization, biotin/His-MITF beads. actives 16% (n = 4,700). AID 1259372;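 active means inhibition above a cutoff derived from the DMSO control wells, cut at about 28% in these data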;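 further: 0% = MITF dimer wells with DMSO only; inhibitors lower the bead chemiluminescence by keeping MITF from dimerizing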
AS interf DR: optically interferes with AlphaScreen signal in dose response. AID 1259373. AlphaScreen optical interference counterscreen, cell-free. actives 6% (n = 480). IC50, µM. shares compounds with MITF primary; call rule not given here
AS interf ctr: optically interferes with AlphaScreen signal; shares compounds with MITF primary; LysRS AlphaScreen counterscreen, signal interference, triplicate; inhibition, % at 2.6 µM; actives 7.6% (n = 4,700);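 active means inhibition above a cutoff derived from the DMSO control wells, cut at about 30% in these data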
* hit, by the source's call; / = no result shown.

SMILES	TEAD-YAP inh	GPR151 ag	MITF primary	FBW7 act	MITF inh conf	AS interf ctr	others
CCc1ccc(CN2CCN(C3CCCCCC3)CC2)cc1	-13.0	-1.1	79.4*	-0.2	2.1	-2.5
CC1(C)CC(NC(=O)c2cccc(OC3CCN(C4CCCC4)CC3)c2)CCO1 (centres undefined)	-8.1	-1.2	4.1	0.4	/	/
CCOC(=O)c1ccc(OCC(O)CN2CCCC2)cc1 (centres undefined)	-2.8	3.6	52.0*	0.0	9.5	8.2
COc1ccc(S(=O)(=O)N2CCC(N3CCOCC3)CC2)cc1	2.9	1.3	54.0*	0.0	7.8	8.6
COc1cccc(CN2CCN(Cc3cccnc3)CC2)c1OC	7.0	-0.6	76.4*	0.0	5.5	11.4
O=C(N/C(=C/c1cccc([N+](=O)[O-])c1)C(=O)N1CCCCCC1)c1ccco1	-5.1	2.8	7.3	0.8	/	/
O=C(NCC(c1ccsc1)N1CCCCCC1)c1c(F)cccc1F (centres undefined)	-2.1	1.2	84.4*	-0.1	-16.7	-3.8
CCCC1CCC(C2CCC(=O)CC2)CC1 (centres undefined)	-5.2	2.7	53.5*	0.1	13.9	12.5
O=C(NC1CCCC1)C1c2ccccc2Oc2ccccc21	-1.5	-0.2	76.3*	-0.2	-2.1	-6.2
O=C(NCCc1ccncc1)c1csc(-n2cccc2)n1	-1.4	0.2	52.0*	-0.3	4.5	8.1
O=C(Cn1ncn2cccc2c1=O)N1CCc2ccccc2C1	6.8	-0.4	66.4*	0.2	67.0*	9.1	AS interf DR=>6.48
COc1ccc(OC)c(CN2CCN(Cc3cccc(C)c3)CC2)c1	2.0	0.1	70.0*	-0.2	0.0	0.0
C=CCc1ccc(OCCN2CCN(CC)CC2)c(OC)c1	-6.3	-0.4	70.9*	-0.1	3.9	15.2
C=CCNCCOc1ccc(C(C)(C)C)cc1C	9.6	0.7	51.0*	-0.1	-11.6	5.5
COCc1nnn(-c2nonc2N)c1C(=O)NNC(=O)C1CC1	2.9	-0.4	-3.7	0.1	/	/
Cc1ccc(CN2CCN(CCCc3ccccc3)CC2)cc1	6.4	1.9	65.7*	-0.2	-12.8	-2.4
Cc1nc(N2CCC(N3CCOCC3)CC2)nc2cc3c(cc12)CCC3	-10.7	-0.4	-9.7	-0.1	/	/
CSc1nc(C(=O)NCCN2Cc3ccccc3OC(c3ccsc3)C2)cs1 (centres undefined)	-3.0	-0.6	-7.4	-0.1	/	/
N/C(=N\OC(=O)c1cccc([N+](=O)[O-])c1)c1ccc(Cl)cc1	-2.9	-0.3	11.1	0.1	/	/
COc1ccc(C(=O)N2CCN(Cc3ccc(C(F)(F)F)cc3)CC2)cc1OC	48.6*	-0.2	51.1*	-0.2	6.6	12.4
Cc1ccc(-c2cc(-c3ccccc3)c(C#N)c(SCCS(=O)Cc3ccc(Cl)cc3)n2)cc1 (centres undefined)	13.2	-0.6	-3.0	0.0	/	/
CN1CCN(CC(O)Cn2cc(C=O)c3ccccc32)CC1 (centres undefined)	-15.1	2.2	65.8*	-0.1	-0.1	-4.9
O=C(c1ccccc1)N1CCC(N2CCN(c3ccccc3)CC2)CC1	3.2	0.2	79.4*	0.1	-1.0	-0.9
CC(=O)N(C)c1ccc(OCC(O)CN2CCN(C)CC2)cc1 (centres undefined)	-2.9	-1.7	59.8*	-0.1	13.5	18.2
COc1ccccc1COCC(O)CNCc1ccncc1 (centres undefined)	3.1	-0.1	70.5*	0.0	7.8	14.8
SMILES	TEAD-YAP inh	GPR151 ag	MITF primary	FBW7 act	MITF inh conf	AS interf ctr	others
Cc1cc(OCCOCCN2CCNCC2)ccc1Cl	-21.7	-1.7	68.3*	0.6	74.1*	18.8	AS interf DR=>6.48
C=CCNCCOCCOc1cccc(Br)c1	-0.1	-0.8	60.5*	-0.1	2.2	4.3
Fc1ccccc1C1CCN(Cc2ccncc2)CC1	2.8	-0.3	70.0*	-0.2	4.8	12.3
COc1ccc2c(c1)SC(C)C(=O)N2Cc1cc(C)on1 (centres undefined)	2.6	0.5	16.4	0.0	/	/
COc1ccc(-c2ocnc2C(=O)NCCN2CCCCCC2)cc1OC	2.7	1.5	13.5	0.1	/	/
OCCC1CN(Cc2ccncc2)CCN1Cc1ccc(F)c(F)c1 (centres undefined)	8.2	-1.1	0.8	-0.1	/	/
C(=N\n1cnnc1)/c1ccc2c(c1)OCO2	-1.3	-1.4	-1.1	-0.1	/	/
C=CCNC(=O)CN1CCN(Cc2nc(-c3ccccc3)cs2)CC1	-18.9	-3.4	69.9*	-0.4	-18.2	1.8
O=C(CNCCc1ccc(Cl)cc1)NCc1ccc2c(c1)OCO2	11.1	-1.1	60.0*	0.6	6.5	20.9
COc1ccccc1NC(=O)CN1CCC(c2nc3ccc(C)cc3[nH]2)CC1	-17.1	0.3	-17.5	0.0	/	/
COc1ccc(NC(=O)NCCCNc2nc3cc4c(cc3cc2C#N)OCO4)cc1	-0.6	-0.3	-13.6	0.0	/	/
CC(=O)N(C)c1ccc(OCC(O)CN2CCN(c3ccccn3)CC2)cc1 (centres undefined)	-1.1	-0.9	65.2*	-0.2	6.3	13.2
COc1ccc(CN2CCN(c3ccccn3)CC2)c(OC)c1OC	1.3	1.5	41.3	0.1	/	/
O=[N+]([O-])c1ccccc1S(=O)(=O)N1CCN(C2CCCCC2)CC1	-0.3	-0.5	51.2*	-0.2	9.5	17.2
COCCOC(=O)C1=C(C)NC(=O)NC1c1ccccc1Br (centres undefined)	-1.1	-1.3	8.9	0.0	/	/
Cc1nnc(C)n1/N=C\c1cccc2ccccc12	1.7	0.8	66.5*	0.0	-13.4	-3.7
CC(C)C(=O)Nc1ccc(N2CCN(C(=O)C(C)C)CC2)cc1	9.5	-0.3	0.4	0.2	/	/
COc1ccc(C(CNCC(=O)Nc2ccccc2-c2ccccc2)N2CCOCC2)cc1 (centres undefined)	4.8	-1.4	82.6*	-0.2	-15.0	-1.1
COC(=O)Cc1[nH]nc2c1C1(C(=O)N(Cc3ccccc3)c3ccccc31)C(C#N)=C(N)O2 (centres undefined)	6.7	0.0	10.4	0.5	/	/
O=C1CCC(CCNCc2ccc(F)cc2)N1CC1(c2ccccc2)CCOCC1 (centres undefined)	-0.2	-1.0	50.7*	-0.1	-2.8	1.8
O=C(NC1CCCC1)c1cccn2c(=O)c3ccccc3nc12	19.8	0.4	-23.3	0.5	/	/
CC1=NNC(=O)C1CCc1ccncc1 (centres undefined)	11.1	-0.6	23.1	0.7	/	/
CC(C)(C)NC(=O)C(=O)NN=C1CCCCC1	-9.2	-0.8	-10.6	0.1	/	/

Bioassay records deposited in PubChem by The Scripps Research Institute Molecular Screening Center.
